HP1b binding inh – HTS for Inhibitors of HP1-beta Chromodomain Interactions with Methylated Histone Tails. Potency, µM (highest dose often 114 µM), without a hit: at the top dose activity change, negative = inhibition, actives largely listed as inhibitors. Chromobox protein homolog 1 (Homo sapiens), P83916. AlphaScreen HP1-beta / biotin-H3K9me3 peptide binding. AID 540317, 2011. actives 0.56% (n = 390,000); note: potency is the fitted concentration of half-maximal effect; nearly all actives have a fitted effect of over 70% in size
Target sequence (P83916 whole entry, looked up): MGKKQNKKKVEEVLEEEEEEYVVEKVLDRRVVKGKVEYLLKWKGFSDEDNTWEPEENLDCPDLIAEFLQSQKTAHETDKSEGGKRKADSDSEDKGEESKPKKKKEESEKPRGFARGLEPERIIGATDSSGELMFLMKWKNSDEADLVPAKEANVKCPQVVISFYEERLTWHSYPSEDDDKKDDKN
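AlphaScreen: HP1-beta (50 nM) preformed 30 min with biotin-H3(1-18)K9me3 peptide (50 nM) in PBS pH 7.4, 0.01% Tween-20. Compound added for 30 min at RT, then streptavidin donor/nickel chelate acceptor beads (10 ug/mL) for 30 min.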
Six1-Eya2 inh – qHTS Assay for Inhibitors of the Six1/Eya2 Interaction | activity change, % (test concentration not listed) | AlphaScreen GST-Six1/His-Eya2 binding, biochemical; stronger effect = lower value | AID 651725, 2012 | actives 0.56% (n = 360,000) | Homeobox protein SIX1 (Homo sapiens) + Protein phosphatase EYA2 (Homo sapiens), …; in the data active = activity change below about -65%; inconclusive = mostly about -30% to -63%; note: % is set by controls: 0 for no effect and ±100 for the full control effect
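Compounds are tested against tagged Six1 and Eya2 proteins bridged by glutathione donor and nickel acceptor beads; after a one-hour incubation at 37 °C without light, AlphaScreen emission is recorded.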
JMJD2A Tudor inh – qHTS Assay for Inhibitors of JMJD2A-Tudor Domain; Lysine-specific demethylase 4A (Homo sapiens), O75164; AlphaScreen JMJD2A-Tudor / H3K4me3 peptide binding; Potency, µM (series often up to 114 µM), for inactives: top-dose activity change, negative = inhibition, most hits filed as inhibitors; actives 4.4% (n = 390,000); note: potency is the fitted concentration of half-maximal effect; % is set by controls: 0 for no effect and ±100 for the full control effect; nearly all actives have a fitted effect of over 50% in size
G9a inh – qHTS Assay for Inhibitors of Histone Lysine Methyltransferase G9a | actives 8.8% (n = 350,000) | G9a H3K9 monomethylation, AlphaScreen, 2 h | Potency, µM (highest dose often 102 µM), inactives show at the top dose activity, negative = inhibition, actives largely listed as inhibitors; note: potency is the fitted concentration of half-maximal effect; % is set by controls: 0 for no effect and ±100 for the full control effect; nearly all actives have a fitted effect of over 75% in size
Target sequence (Q96KQ7 913-1193 limits assumed): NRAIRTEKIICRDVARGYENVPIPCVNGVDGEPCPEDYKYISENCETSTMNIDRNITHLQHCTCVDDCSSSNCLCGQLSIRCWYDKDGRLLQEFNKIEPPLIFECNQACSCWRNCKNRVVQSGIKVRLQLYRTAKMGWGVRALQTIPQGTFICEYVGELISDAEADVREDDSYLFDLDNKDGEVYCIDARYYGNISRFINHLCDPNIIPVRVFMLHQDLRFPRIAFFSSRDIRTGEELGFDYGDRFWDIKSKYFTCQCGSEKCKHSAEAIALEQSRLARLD
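Step 1: enzyme (final 20 nM) with compound, 15 min RT. Step 2: substrate peptide 500 nM and SAM 20 uM, 2 h RT. Step 3: anti-H3K9me1 antibody and AlphaScreen beads, 10 min, then plate read.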
CtBP-E1A inh – qHTS Assay for Inhibitors of the CtBP/E1A Interaction. CtBP / adenovirus E1A interaction (AlphaScreen). AlphaScreen GST-E1A/His-CtBP binding, 1536-well; stronger effect = lower value. activity change, % (test concentration not listed). actives 0.49% (n = 340,000). AID 651724, 2012; in the data active = activity change below about -65%; inconclusive = mostly about -30% to -63%; note: % is set by controls: 0 for no effect and ±100 for the full control effect
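Steps: dispense buffer (Tris pH 8.0, NaCl 300 mM, TCEP 1 mM, BSA, Tween 20); add 5X protein mix (GST-E1A, His-CtBP, 125 nM each); pin 23 nL compound; 2 h at 37 °C, dark; add 5X beads (50 ug/mL); 1 h; read.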
BAZ2B block – qHTS Assay for Inhibitors of BAZ2B. Bromodomain adjacent to zinc finger domain protein 2B (Homo sapiens), Q9UIF8. AlphaScreen BAZ2B-H3K14Ac peptide displacement. Potency, µM (series often up to 114 µM), inactives show at the top dose activity change, negative = inhibition, most hits filed as inhibitors. actives 4.4% (n = 360,000); note: potency is the fitted concentration of half-maximal effect; % is set by controls: 0 for no effect and ±100 for the full control effect; nearly all actives have a fitted effect of over 60% in size
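AlphaScreen displacement: compounds (up to 110uM) incubated 30 min at room temperature with a preformed 50 nM BAZ2B/50 nM biotinylated H3K14Ac peptide complex in PBS pH 7.4 with Tween-20. Donor and acceptor beads at 10 ug/mL final added, 20 min light-protected before reading.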
An asterisk follows results filed as active; ? = inconclusive; . = no result given; [ ] = dose if it differs, or a comment. Shown are actives, neighbours in structure and some others; about 10% of the full set was active somewhere. Unless noted, calls come from the whole dose curve; as a rule, active = well fitted inhibition curve with a large enough effect; inconclusive = small, poorly fitted or top-dose-only effect; inactive = no such curve, though single readings can be large or run the other way.

SMILES	HP1b binding inh	Six1-Eya2 inh	JMJD2A Tudor inh	G9a inh	CtBP-E1A inh	BAZ2B block
CC(C)(C)c1nc2ccc(NS(=O)(=O)c3ccc(F)c(F)c3F)cc2[nH]1	48%	14	-10%	32µM*	6	-11%
COCC(C)n1c(SCc2ccc(OC)c(F)c2)nc2ccccc2c1=O (centres undefined)	82%	5	47%	91%	7	17%
COc1ccc2c(c1)CCCC2=O	16%	5	-6%	.	4	.
COc1ccc(CNCCc2ccc(Cl)cc2)cc1OCc1ccccc1	?	-16	40µM*	10µM*	26	56µM*
CC(C)(C)Nc1nc(SCC(=O)Nc2ccccc2Cl)nc(N2CCOCC2)n1	14%	2	-20%	.	0	79µM*
Cc1ccc(OCc2nnc(SCC(=O)O)n2N)cc1	28%	0	-15%	108%[59 µM]	11	?
CCC1=C(c2ccc(C)cc2)S(=O)(=O)N=C1N1CCC(C(=O)Nc2ccccc2F)CC1	-8%	.	-18%	6%[59 µM]	.	-9%
Cc1ccccc1C(=O)NC1CC2CCCC(C1)N2C(=O)Nc1ccccc1 (centres undefined)	39%	0	7%	12%	6	4%
CCn1c(SCC(=O)c2cccs2)nnc1-c1ccco1	33%	17	-16%	50µM*	2	-5%
CC(=O)c1cc(Cl)ccc1OCC(=O)Nc1cccc(S(=O)(=O)N2CCCC2)c1	32%	-4	1%	7.1µM*	1	21%
CCN(Cc1ccccc1)c1ccc(N=Nc2nn(C)c(C)c2[N+](=O)[O-])cc1	?	-70*	6.3µM*	10µM*	-68*	8.9µM*
S=c1[nH]nc(-c2ccco2)n1/N=C/c1cccc(Cl)c1Cl	-38%	-5	35µM*	1.4µM*	-10	50µM*
CNS(=O)(=O)c1ccc(N=Cc2c(C)[nH]n(-c3ccc(C)cc3C)c2=O)cc1	14%	-2	7%	?	-2	-26%
O=C(NCC1CCCO1)c1ccc(NS(=O)(=O)c2ccccc2)cc1 (centres undefined)	32%	7	-8%	19%	-4	1%
Cc1[nH]c(=O)[nH]c(=O)c1/C=N/NC(=O)[C@H](CC(C)C)NC(=O)OC(C)(C)C	14%	-18	-3%	?	-17	8%
Cc1ccc(-n2ncc(C(=O)N3CCN(Cc4ccccc4)CC3)c2C2CCN(C(=O)OC(C)(C)C)CC2)c(C)c1	24%	.	-22%	-35%[59 µM]	.	-2%[57.1 µM]
O=C1Nc2ccccc2N=C(c2ccccc2)C1N1CCOCC1 (centres undefined)	41%	-3	-7%	40µM*	0	1%
COCC(=O)N(C)c1nnc(-c2ccccn2)s1	36%	-6	-2%[11.4 µM]	2%[12.7 µM]	-1	56µM*
c1ccc(C2=Nn3c(nnc3-c3ccncc3)SC2)cc1	12%	-15	-19%	?	-3	0%
CC(C)(C)C1CCN2CCCC(c3ccc([N+](=O)[O-])cc3)(C1)C21OCCO1 (centres undefined)	.	-28	.	.	-7	.
C=CCc1cc(Cl)ccc1OCCOCCNCCOC	?	-1	10µM*	?	6	71µM*
O=C1CC(N2CCC(Cc3ccccc3)CC2)C(=O)N1CCc1ccccc1 (centres undefined)	25%	-6	-5%	50µM*	6	0%
O=C(CCc1nc2ccccc2n1-c1ccccc1)NCCO	54%	-4	2%	17%[59 µM]	6	1%
Cc1nn(-c2ccccc2)c(OC(=O)C(C)C)c1Sc1ccccc1	12%	.	?	1.6µM*	.	-7%
Cc1ccccc1N(C(=O)c1ccccn1)C(C(=O)NCc1ccccc1)c1ccncc1 (centres undefined)	36%	9	-7%	45%	-9	-10%
SMILES	HP1b binding inh	Six1-Eya2 inh	JMJD2A Tudor inh	G9a inh	CtBP-E1A inh	BAZ2B block
Cc1nc(NC(=O)c2c(-c3ccccc3Cl)noc2C)sc1C	32%	-3	-10%	.	-1	?
C#CCOc1c(Br)cc(/C=C2/C(=O)ON=C2C)cc1OC	-34%	35	-30%	40µM*	0	-20%
O=C(CSc1ncccn1)N1CCN(C(c2ccccc2)c2ccccc2)CC1	-1%	-2	-19%	5.6µM*	-1	-7%
COc1ccc(NC(=O)C(=O)NCC2CCCN2S(=O)(=O)c2ccc(C)cc2)cc1 (centres undefined)	-21%	-1	-23%	-35%	-6	6%
O=C(NCc1ccccc1)c1ccc(CS(=O)Cc2ccc(Cl)cc2)o1 (centres undefined)	41%	12	-9%	.	-9	16%
COc1ccc(NC(=O)COCc2cc(-c3ccco3)on2)cc1Cl	-7%	.	-5%	-33%[59 µM]	.	-38%
O=C(Nc1ccc2nc(SCC(=O)N3CCOCC3)sc2c1)c1ccc(F)cc1	32%	.	-12%	-7%[59 µM]	.	-11%
COc1cc(C(=O)N(Cc2ccc(N(C)C)cc2)CC2CCCO2)cc(OC)c1OC (centres undefined)	5%	.	-30%	?	.	79µM*
N#Cc1ccccc1S(=O)(=O)N1CCN(CC(O)c2ccccc2)CC1 (centres undefined)	45µM*	-13	2.2µM*	16µM*	-3	50µM*
Cc1cc(C(C)(C)C)cc(C)c1Cn1c2[n+](c3ccc(C(F)(F)F)cc31)CCCCC2	3%	1	?	-47%	1	1%
Cc1cc(C)n(CC(O)Cn2c3ccccc3c3ccccc32)c(=O)n1 (centres undefined)	4%	-4	-21%	3%	6	3%
NS(=O)(=O)c1ccc(CCNCC(=O)NC2CC2)cc1	?	9	4.5µM*	50µM*	12	?
CCOCCCn1c(SC(C)C(=O)NCC2CCCO2)nc2sc(C)c(C)c2c1=O (centres undefined)	19%	-2	-9%	15%[59 µM]	1	1%
Cc1csc(NC(=O)C2CCN(S(=O)(=O)c3ccccc3F)CC2)n1	31%	-3	-2%	-4%	1	-19%
Cc1n[nH]c(=O)c2c(NC(=O)COC(=O)c3cc(F)cc(F)c3)oc(C)c12	46%	9	-19%	45µM*	2	1%
Nc1nc(-c2ccccn2)nc(N)c1Cc1c(F)cccc1Cl	34%	-79*	79µM*	8%	-92*	8.9µM*
Cc1c(NC(=S)NC(=O)c2cccc(Br)c2)c(=O)n(-c2ccccc2)n1C	6%	3	-10%	.	-11	1%
Cc1ccc(OCCN(C)C(=O)CC2C(=O)NCCN2CC(C)(C)C)cc1 (centres undefined)	35%	-12	-23%	50µM*	4	-10%
CCCC(=O)N(Cc1cc(=O)[nH]c2ccccc12)c1ccc(C)cc1C	5%	-2	-17%	?	.	3%
